NPSR antagonist – neuropeptide S receptor (human) antagonism, cAMP. Q6W5P4. CHO-NPSR cells, cAMP TR-FRET, antagonist mode. Potency, µM (doses to about 38.3 µM), inactives show at the top dose activity change, negative = inhibition, most hits filed as inhibitors. actives 1% (n = 220,000). AID 1461; also: nearly all actives have a fitted effect of over 50% in size
Tau fibril ThT – tau fibrillization inhibition (ThT binding); P10636; recombinant tau K18 P301L, heparin-induced fibrillization, ThT fluorescence; Potency, µM (series often up to 57.4 µM), for inactives: top-dose activity, negative = inhibition, most hits filed as inhibitors; actives 2.1% (n = 270,000); also: nearly all actives have a fitted effect of over 55% in size
Target sequence (P10636 561-689 P618L limits assumed): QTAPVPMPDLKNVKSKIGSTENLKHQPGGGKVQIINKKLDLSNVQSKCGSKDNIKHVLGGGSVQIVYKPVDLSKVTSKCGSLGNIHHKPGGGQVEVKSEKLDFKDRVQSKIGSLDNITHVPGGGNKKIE
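Heparin-induced fibrillization of the P301L-mutant K18 repeat-domain fragment of human tau was followed by ThT binding in quantitative high-throughput format.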
ALDH1A1 block – ALDH1A1 (human) enzyme inhibition; Purified ALDH1A1, NADH fluorescence, propionaldehyde substrate; Potency, µM (doses to about 75.3 µM), inactives show at the top dose activity, negative = inhibition, actives largely listed as inhibitors; actives 7.3% (n = 220,000); active = well fitted inhibition curve with a large enough effect, not every such curve was filed as active; inconclusive = small, poorly fitted or top-dose-only effect, or another doubt; inactive = no such curve, though single readings can be large or run the other way;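 also: plate controls were no enzyme wells and a reference inhibitor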
Target sequence (P00352 whole entry, looked up): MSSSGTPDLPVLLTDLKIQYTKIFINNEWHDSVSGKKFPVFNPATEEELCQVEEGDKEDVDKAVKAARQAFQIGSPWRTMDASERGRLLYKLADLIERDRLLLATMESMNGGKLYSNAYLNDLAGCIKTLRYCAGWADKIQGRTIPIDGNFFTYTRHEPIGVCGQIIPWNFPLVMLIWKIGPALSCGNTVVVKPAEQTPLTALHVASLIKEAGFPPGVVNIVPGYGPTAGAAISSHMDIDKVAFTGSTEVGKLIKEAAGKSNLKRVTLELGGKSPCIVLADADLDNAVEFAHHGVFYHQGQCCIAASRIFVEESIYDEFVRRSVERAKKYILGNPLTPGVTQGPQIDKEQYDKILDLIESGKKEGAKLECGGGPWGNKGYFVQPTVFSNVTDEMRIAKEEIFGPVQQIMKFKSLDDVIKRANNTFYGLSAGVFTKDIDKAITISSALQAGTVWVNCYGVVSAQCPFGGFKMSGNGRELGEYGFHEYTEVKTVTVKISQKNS
Tau fluor counter – counter-screen for tau fibril formation inhibitors. AID 1463. tau K18 P301L Alexa594 fluorescence, heparin fibrillization. Potency, µM (highest dose often 57.7 µM), for the others: top-dose activity change, negative = decrease. actives 0.93% (n = 280,000); also: nearly all actives have a fitted effect of over 55% in size
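Human tau K18 P301L (15 uM unlabeled, 0.24 uM Alexa 594-labeled) in 100 mM sodium acetate pH 7 with 20 uM heparin, 6 hr at 37 C. ThT 30 uM added, 1 hr ambient; Alexa 594 FP and total fluorescence read at 555/632 nm.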
HPGD inh – inhibitors of human 15-hydroxyprostaglandin dehydrogenase (HPGD) | actives 4.3% (n = 150,000) | P15428 | Potency, µM, without a hit: at the highest dose activity change, negative = inhibition, usual class: inhibitors | purified HPGD, NADH fluorescence kinetic, PGE2 substrate; active = well fitted inhibition curve with a large enough effect, not every such curve was filed as active; inconclusive = small, poorly fitted or top-dose-only effect, or another doubt; inactive = no such curve, though single readings can be large or run the other way
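20 nM HPGD preincubated 15 min at room temperature with compound in 50 mM Tris-HCl pH 8, 0.01% Tween 20. Started with 1 mM NAD+ and 30 uM prostaglandin E2; NADH fluorescence (360/450 nm) read 5 times over 30-s intervals, last minus first.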
Tau FP inhib – tau fibrillization inhibition (FP); P10636; K18 P301L tau heparin fibrillization, Alexa594 FP, 6 h; Potency, µM (series often up to 57.7 µM), without a hit: at the highest dose activity, negative = inhibition, actives largely listed as inhibitors; actives 0.39% (n = 280,000); AID 1468; also: nearly all actives have a fitted effect of over 55% in size
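Steps: dispense K18 P301L tau (15 uM plus 0.24 uM Alexa 594 tracer, final) in pH 7 sodium acetate; add compound; add heparin (20 uM final); incubate 6 hr, 37 C; add ThT (30 uM final); after 1 hr ambient, read FP.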
Active calls of the source: *; ? = inconclusive; nt = no result given; [ ] = another dose, or the depositor's remark. Sampled rows, rich in hits. Any-hit rate of the full collection: about 9.5%. Unless noted, calls follow the shape of the dose curve; as a rule, active = well fitted curve in the direction sought with a large enough effect; inconclusive = small, poorly fitted or top-dose-only effect, or another doubt; inactive = no such curve, though single readings can be large; an effect the other way counts as inactive or inconclusive. Unless noted, % is scaled to controls: 0 for no effect and ±100 for the full control effect; potency is read from the fitted curve at half-maximal effect.

SMILES	NPSR antagonist	Tau fibril ThT	ALDH1A1 block	Tau fluor counter	HPGD inh	Tau FP inhib
CCCn1nnc(NC(=O)/C=C/c2ccc(C(C)C)cc2)n1	-21.3%	-19.8%	14.1µM*	-17.9%	nt	-3.2%
Cc1cc2ccccc2n1CCNC(=O)c1ccccc1	-22.4%[46.1 µM]	?	?	-14.9%	-20.4%	1.5%
N#CCC(=O)NN=C1CCCCCCCCCCC1	-5.3%[46.1 µM]	-5.6%	3.16µM*	-4.0%	-11.7%	-0.7%
COc1cccc(N2CC(NC(=O)c3cc(Cl)ccc3OC)CC2=O)c1 (stereo unspecified)	nt	-3.8%	nt	-7.0%	nt	-13.4%
CC(Cc1n[nH]c(=S)o1)c1ccccc1 (stereo unspecified)	0.3%	-2.1%	17.8µM*	-6.2%	nt	-6.8%
CC(C(=O)Nc1ccccn1)N1C(=O)C2C3C=CC(C3)C2C1=O (stereo unspecified)	0.6%[46.1 µM]	-19.9%	25.1µM*	-18.9%	nt	-6.7%
CCOC(=O)/C(C(=O)Nc1ccccc1Cl)=C1/NC(C)(C)Cc2ccccc21	1.9%[46.1 µM]	-12.1%	14.1µM*	-10.3%	-25.6%	-8.4%
CC(C)OC(=O)C[C@H](NC(=O)OC(C)(C)C)c1ccccc1	nt	-6.1%[11.5 µM]	1.6%[13.5 µM]	-1.8%[11.6 µM]	nt	-3.2%[11.6 µM]
CCC(=O)Nc1ccc(C(=O)c2ccccc2)cc1	-8.8%[46.1 µM]	-5.2%	?	-3.8%	14.1µM*	-10.7%
CC(C)(C)C(=O)OC1=CN(Cc2ccccc2)S(=O)(=O)c2ccccc21	nt	-4.0%	nt	-24.2%	nt	-2.5%
Cc1c(NC(=O)CCCCCN2C(=O)c3ccccc3C2=O)c(=O)n(-c2ccccc2)n1C	9.1%	3.2%	-14.2%	4.0%	-3.2%	-8.7%
O=C(Nc1cccc(-c2cnc3ccccc3n2)c1)c1ccco1	-21.9%[46.1 µM]	?	25.1µM*	-27.4%	-23.2%	1.7%
NC(Cc1c[nH]c2ccccc12)C(=O)NCc1ccco1 (stereo unspecified)	-18.1%	-11.6%	1.5%	-27.0%	nt	3.9%
CCOC(=O)CCN1C(=O)[C@H]2[C@H]3[C@H](O)[C@H](O)C/C(=N/O[C@@H]4O[C@@H](COC(C)=O)[C@@H](OC(C)=O)[C@@H](OC(C)=O)[C@H]4OC(C)=O)[C@@H]3CC[C@@H]2C1=O	nt	-3.0%[11.5 µM]	-1.0%[13.5 µM]	-1.7%[11.6 µM]	nt	-2.5%[11.6 µM]
CCOc1ccc(C(C)=O)cc1N1C(=O)C2C3C=CC(C3)C2C1=O (stereo unspecified)	4.8%[46.1 µM]	-10.5%	10.2%	0.9%	0.0%	4.9%
COc1ccc2oc(=O)c(C(=O)Nc3ccc(C(=O)O)cc3)cc2c1	nt	?	nt	-11.0%	nt	-0.6%
COC(=O)c1cccc(NC(=O)Nc2ccc(Cl)c(Cl)c2)c1	-3.9%[46.1 µM]	?	3.2%	?	-4.3%	12.6µM*
Cc1nn(-c2ccc(F)cc2)c(C)c1CN1CCN(CCC(C)C)C(CCO)C1 (stereo unspecified)	-4.5%	-10.5%	-1.8%	3.1%	nt	6.3%
COc1nsnc1NS(=O)(=O)c1ccc(NC(=S)NC(=O)c2cccnc2)cc1	-7.8%	-4.1%	20µM*	-5.2%	nt	-11.3%
CCc1ccc(OCC(=O)NC2CC(C)(C)NC(C)(C)C2)cc1	24.6%	12.6µM*	-2.8%	-9.8%	nt	-5.3%
CCOc1ccc2c(c1)/C(=N/N1C(=O)c3ccccc3C1=O)C(=O)N2	-15.5%	?	?	-11.7%	nt	-5.0%
Cc1ccc(C(C)NC(=O)C2CCCO2)cc1C (stereo unspecified)	6.5%[46.1 µM]	-7.4%	-3.3%	-9.4%	15.8µM*	3.0%
CCC(=O)Oc1c(Sc2ccc(C)cc2)c(C)nn1-c1ccccc1	nt	?	nt	-22.8%	nt	?
Cc1cc(C)n2cc(CSc3nc4ccccc4s3)nc2n1	17.6%	?	?	-6.8%	?	1.1%
COc1ccc(C)cc1Nc1nc(N)c2cc(OC)c(OC)cc2n1	nt	-5.4%	nt	20µM*[quencher]	nt	?
SMILES	NPSR antagonist	Tau fibril ThT	ALDH1A1 block	Tau fluor counter	HPGD inh	Tau FP inhib
C[C@@]1(C(=O)O)CCC[C@@H]1C(=O)O	nt	nt	5.0%[13.5 µM]	nt	-0.4%	nt
Cc1cc2oc3c(c(=O)c2cc1C)C(c1ccc(C(C)C)cc1)N(CCCN1CCOCC1)C3=O (stereo unspecified)	-9.0%	2.1%	3.98µM*	-3.4%	-19.5%	-3.1%
CCCC(=O)NC(=S)Nc1cccc(C(C)=O)c1	-2.4%[46.1 µM]	-3.2%	-11.2%	-4.2%	15.8µM*	0.8%
O=C(Nc1ccc(Br)cc1)N1CCCCCCC1	11.4%[46.1 µM]	-9.7%	0.3%	-4.4%	-8.9%	7.4%
COc1cc(C(=O)N2CCN(C(=O)c3ccco3)CC2)c([N+](=O)[O-])cc1OC	4.1%	-9.9%	-12.5%	-8.3%	nt	1.1%
CC12CCC(C(=O)NCc3ccc4c(c3)OCO4)(OC1=O)C2(C)C (stereo unspecified)	5.2%[46.1 µM]	-5.7%	?	1.8%	31.6µM*	-5.7%
COc1cc(/C=C2\C(=O)N(c3ccccc3)N=C2C)ccc1Oc1ccc([N+](=O)[O-])cc1[N+](=O)[O-]	-14.7%	?	?	?	12.6µM*	-10.0%
CCOc1ccccc1C(=O)Nc1nnc(SCC(=O)N2CCOCC2)s1	16.8%	4.3%	?	-4.2%	nt	-10.6%
O=C(/C=C/c1ccco1)N1CCN(S(=O)(=O)c2cccs2)CC1	17.5%	-16.9%	7.08µM*	-8.7%	nt	-14.3%
COc1ccc(-n2c(SCC3CNC(=O)O3)nnc2-c2ccc(Cl)cc2)cc1 (stereo unspecified)	1.7%	-10.3%	8.91µM*	-10.7%	-3.7%	-1.9%
N#CCn1c(C2CCCCC2)nc2ccccc2c1=O	-6.7%[46.1 µM]	-9.5%	-1.4%	-16.3%	-19.0%	-13.4%
CCn1c(C)cc(/C=C2\NC(=O)N(Cc3ccccc3)C2=O)c1C	-14.7%[46.1 µM]	?	8.91µM*	-21.0%	-13.1%	-6.7%
Cc1nc(SCC(=O)NCc2ccco2)nc(C)c1C	-10.7%[46.1 µM]	?	25.1µM*	-6.8%	7.94µM*	-14.4%
Cc1ccc(S(=O)(=O)c2ccccc2)cc1S	9.3%	28.2µM*	?	-16.8%	nt	?
COc1ccc(CCNC(=O)c2ccc3c(c2)N(Cc2c(F)cccc2Cl)C(=O)CS3)cc1OC	nt	-5.1%	nt	-12.7%	nt	5.7%
Cc1cc(/C=C2/NC(=O)N(c3ccccc3)C2=O)c(C)n1C(C)C	-23.6%	?	?	-21.9%	-7.0%	4.2%
Nc1[nH]ncc1N=Nc1ccc(Cl)cc1	-17.7%[46.1 µM]	10µM*	-6.7%	?	-20.8%	7.6%
CSC1=N/C(=C\c2ccc(Cl)cc2)C(=O)N1N(C)C	-27.3%	?	5.1%	-22.9%	nt	-8.3%
CC(C)OCCCNC(=O)CCCn1c(SCC(=O)c2ccc(Br)cc2)nc2c(sc3ccccc32)c1=O	nt	7.4%	nt	-7.9%	nt	-8.6%
COC(=O)[C@@H](NC(=O)O[C@@H]1C(=O)c2cc(Br)ccc2O[C@H]1c1ccc2c(c1)OCO2)C(C)C	nt	-12.4%	-5.1%	-12.5%	-6.4%	-5.7%
Cc1ccsc1/C=C1\SC(=S)N(CC2CCCO2)C1=O (stereo unspecified)	-17.5%	?	1µM*	?	nt	1.1%
O=C(OCC1OC(OC(=O)c2cc(O)c(O)c(OC(=O)c3cc(O)c(O)c(O)c3)c2)[C@@H](OC(=O)c2cc(O)c(O)c(OC(=O)c3cc(O)c(O)c(O)c3)c2)C(OC(=O)c2cc(O)c(O)c(OC(=O)c3cc(O)c(O)c(O)c3)c2)C1OC(=O)c1cc(O)c(O)c(OC(=O)c2cc(O)c(O)c(O)c2)c1)c1cc(O)c(O)c(OC(=O)c2cc(O)c(O)c(O)c2)c1 (stereo partly specified)	nt	1.26µM*	?	0.501µM*[quencher]	3.16µM*	?

High-throughput results from PubChem BioAssay.
